Data reported in publication PMC7862700, “An all-to-all approach to the identification of sequence-specific readers for epigenetic DNA modifications on cytosine”.

Tests used:
Assay in all cases: DAPPL (digital affinity profiling via proximity ligation, sequencing); 10 mM Tris-HCl pH 7.5, 50 mM NaCl, 1 mM DTT, 4% glycerol, room temperature, 30 min; GST-TFs on glutathione beads, 16-mer random dsDNA library, 0.1% formaldehyde crosslink after washing; high values mean tight binding
Details in all cases: protein: recombinant; tags: N-terminal GST; dsDNA, one strand shown
FLI1 = target: T1, FLI1 (Homo sapiens, UniProt Q01543 1-452)
T1 sequence: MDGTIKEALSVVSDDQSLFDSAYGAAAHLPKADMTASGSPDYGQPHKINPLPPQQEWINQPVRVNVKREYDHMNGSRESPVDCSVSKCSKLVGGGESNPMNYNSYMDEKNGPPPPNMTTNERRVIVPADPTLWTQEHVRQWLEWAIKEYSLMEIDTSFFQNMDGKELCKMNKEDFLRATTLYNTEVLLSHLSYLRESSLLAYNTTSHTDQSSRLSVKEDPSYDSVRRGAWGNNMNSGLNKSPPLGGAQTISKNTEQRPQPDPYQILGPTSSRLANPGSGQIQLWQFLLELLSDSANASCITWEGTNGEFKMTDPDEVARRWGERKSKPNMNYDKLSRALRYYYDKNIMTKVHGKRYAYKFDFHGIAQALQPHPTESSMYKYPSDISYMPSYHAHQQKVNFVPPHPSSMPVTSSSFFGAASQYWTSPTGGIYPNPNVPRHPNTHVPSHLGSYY
Procedure, shortened: (§1)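 Human transcription factors fused to GST were expressed in yeast, captured on glutathione beads, given DNA barcodes and pooled with a GST-only negative control. Pools were incubated with 200 nmole of a 16-mer random double-stranded DNA library in Tris/NaCl/DTT/glycerol buffer at room temperature for 30 min. They were then washed, crosslinked with 0.1% formaldehyde, proximity-ligated (BsaI/T4 ligase, 1 h, 37 °C), PCR-amplified and sequenced on an Illumina NextSeq500. Binding signal is each 6-mer's read frequency for a factor divided by its frequency for the GST control.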

ELK1 = target: T2, ELK1 (Homo sapiens, UniProt P19419 1-428)
T2 sequence: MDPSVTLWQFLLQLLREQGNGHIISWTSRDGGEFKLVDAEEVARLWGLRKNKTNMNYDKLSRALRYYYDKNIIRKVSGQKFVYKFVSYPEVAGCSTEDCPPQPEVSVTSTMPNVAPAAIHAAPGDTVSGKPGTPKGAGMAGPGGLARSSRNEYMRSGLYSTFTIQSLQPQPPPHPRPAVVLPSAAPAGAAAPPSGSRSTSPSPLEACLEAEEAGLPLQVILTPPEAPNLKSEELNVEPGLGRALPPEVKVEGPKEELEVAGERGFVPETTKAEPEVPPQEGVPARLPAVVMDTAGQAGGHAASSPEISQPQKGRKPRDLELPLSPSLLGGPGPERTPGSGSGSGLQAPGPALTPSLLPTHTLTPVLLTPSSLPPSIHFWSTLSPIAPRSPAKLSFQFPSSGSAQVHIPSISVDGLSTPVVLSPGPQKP
Procedure, shortened: as §1

GABPA = target: T3, GABPA (Homo sapiens, UniProt Q06546 1-454)
T3 sequence: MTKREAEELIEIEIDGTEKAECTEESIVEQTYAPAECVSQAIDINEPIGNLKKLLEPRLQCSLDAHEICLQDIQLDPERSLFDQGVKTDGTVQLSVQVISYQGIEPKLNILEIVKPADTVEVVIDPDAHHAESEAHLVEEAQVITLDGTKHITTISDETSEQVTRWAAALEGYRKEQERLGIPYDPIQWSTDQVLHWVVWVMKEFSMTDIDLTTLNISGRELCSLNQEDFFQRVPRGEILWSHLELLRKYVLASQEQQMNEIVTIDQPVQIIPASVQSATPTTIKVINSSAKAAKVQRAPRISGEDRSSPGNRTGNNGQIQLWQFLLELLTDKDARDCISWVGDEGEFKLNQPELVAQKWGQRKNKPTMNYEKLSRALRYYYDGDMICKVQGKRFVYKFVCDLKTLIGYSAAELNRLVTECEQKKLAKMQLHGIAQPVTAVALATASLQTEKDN
Procedure, shortened: as §1

ERG = target: T4, ERG (Homo sapiens, UniProt P11308 1-479)
T4 sequence: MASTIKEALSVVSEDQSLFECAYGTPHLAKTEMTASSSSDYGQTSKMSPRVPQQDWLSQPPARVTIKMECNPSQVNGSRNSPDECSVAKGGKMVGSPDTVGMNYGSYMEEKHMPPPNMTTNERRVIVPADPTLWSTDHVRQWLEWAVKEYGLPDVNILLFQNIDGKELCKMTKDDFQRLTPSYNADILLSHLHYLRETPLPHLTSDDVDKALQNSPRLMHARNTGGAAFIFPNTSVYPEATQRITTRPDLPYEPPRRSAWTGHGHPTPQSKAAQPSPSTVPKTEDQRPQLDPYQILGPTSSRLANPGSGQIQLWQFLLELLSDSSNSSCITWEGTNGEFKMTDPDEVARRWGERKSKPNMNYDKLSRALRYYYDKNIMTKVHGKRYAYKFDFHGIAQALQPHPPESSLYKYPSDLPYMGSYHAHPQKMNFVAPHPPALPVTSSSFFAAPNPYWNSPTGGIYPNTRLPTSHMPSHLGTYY
Procedure, shortened: as §1

ELF1 = ELF1 (Homo sapiens, UniProt P32519 1-619)
Procedure, shortened: as §1

EHF = target: T5, EHF (Homo sapiens, UniProt Q9NZC4 1-300)
T5 sequence: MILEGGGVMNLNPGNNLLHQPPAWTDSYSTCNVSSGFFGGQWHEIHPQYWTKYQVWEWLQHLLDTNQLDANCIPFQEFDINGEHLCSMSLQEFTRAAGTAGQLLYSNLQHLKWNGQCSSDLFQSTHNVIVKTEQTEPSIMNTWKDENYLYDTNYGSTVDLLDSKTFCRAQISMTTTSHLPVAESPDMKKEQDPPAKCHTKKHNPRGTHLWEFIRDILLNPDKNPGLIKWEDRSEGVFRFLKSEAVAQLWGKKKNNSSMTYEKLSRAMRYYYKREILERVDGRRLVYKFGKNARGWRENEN
Procedure, shortened: as §1

SPI1 = SPI1 (Homo sapiens, UniProt P17947 1-270)
Procedure, shortened: as §1

SPIB = SPIB (Homo sapiens, UniProt Q01892 1-262)
Procedure, shortened: as §1

ELK3 = target: T6, ELK3 (Homo sapiens, UniProt P41970 1-407)
T6 sequence: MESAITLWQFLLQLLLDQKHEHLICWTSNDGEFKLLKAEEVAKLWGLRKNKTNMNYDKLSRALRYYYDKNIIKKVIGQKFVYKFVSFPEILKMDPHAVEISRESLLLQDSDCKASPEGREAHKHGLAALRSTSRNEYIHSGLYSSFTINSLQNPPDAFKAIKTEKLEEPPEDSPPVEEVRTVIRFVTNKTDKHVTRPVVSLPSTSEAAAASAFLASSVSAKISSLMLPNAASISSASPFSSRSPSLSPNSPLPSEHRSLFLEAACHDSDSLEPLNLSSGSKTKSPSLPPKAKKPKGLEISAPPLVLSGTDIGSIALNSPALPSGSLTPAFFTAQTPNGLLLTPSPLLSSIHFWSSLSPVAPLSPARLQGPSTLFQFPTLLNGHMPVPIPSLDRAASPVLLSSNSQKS
Procedure, shortened: as §1

SPIB, sequence (Q01892 whole entry): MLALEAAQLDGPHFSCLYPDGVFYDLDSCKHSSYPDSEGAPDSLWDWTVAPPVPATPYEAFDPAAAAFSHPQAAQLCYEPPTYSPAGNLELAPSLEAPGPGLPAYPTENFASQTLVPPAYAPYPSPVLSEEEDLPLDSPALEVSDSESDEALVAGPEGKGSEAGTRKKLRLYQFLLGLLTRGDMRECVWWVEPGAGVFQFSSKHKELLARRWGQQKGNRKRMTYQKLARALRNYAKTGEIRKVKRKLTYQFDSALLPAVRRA
ELF1, sequence (P32519 whole entry): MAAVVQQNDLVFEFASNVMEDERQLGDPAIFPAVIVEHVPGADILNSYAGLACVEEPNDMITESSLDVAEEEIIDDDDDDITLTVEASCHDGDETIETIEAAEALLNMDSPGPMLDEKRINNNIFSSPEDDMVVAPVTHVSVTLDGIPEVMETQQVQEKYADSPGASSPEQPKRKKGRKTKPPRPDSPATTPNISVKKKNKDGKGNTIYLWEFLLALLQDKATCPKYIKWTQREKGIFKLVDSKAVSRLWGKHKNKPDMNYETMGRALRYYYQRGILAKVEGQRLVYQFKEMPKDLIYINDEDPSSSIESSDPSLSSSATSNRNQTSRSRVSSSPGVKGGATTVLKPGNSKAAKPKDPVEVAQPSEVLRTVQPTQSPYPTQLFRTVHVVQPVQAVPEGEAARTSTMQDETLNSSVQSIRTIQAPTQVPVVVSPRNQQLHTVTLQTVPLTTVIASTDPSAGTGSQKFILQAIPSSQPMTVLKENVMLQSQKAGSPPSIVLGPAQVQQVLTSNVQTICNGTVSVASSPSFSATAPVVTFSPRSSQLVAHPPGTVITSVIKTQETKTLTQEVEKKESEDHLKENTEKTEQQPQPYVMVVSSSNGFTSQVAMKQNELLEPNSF

Question: With TTCTAC as the sequence, how does the binding signal (FLI1) read?
Answer: The binding signal was 1.39 fold enrichment (6-mer frequency, TF over GST control).

Question: What about the binding signal (ELK1) of the same sequence?
Answer: Its binding signal is 1.43 fold enrichment (6-mer frequency, TF over GST control).

Question: What about the binding signal (GABPA) of the same sequence?
Answer: Its binding signal is 1.59 fold enrichment (6-mer frequency, TF over GST control).

Question: What about the binding signal (ERG) of the same sequence?
Answer: The binding signal was 1.53 fold enrichment (6-mer frequency, TF over GST control).

Question: And the binding signal (ELF1)?
Answer: The binding signal was 1.55 fold enrichment (6-mer frequency, TF over GST control).

Question: What about the binding signal (EHF) of the same sequence?
Answer: Its binding signal is 1.49 fold enrichment (6-mer frequency, TF over GST control).

Question: What about the binding signal (SPI1) of the same sequence?
Answer: The binding signal was 1.46 fold enrichment (6-mer frequency, TF over GST control).

Question: What about the binding signal (SPIB) of the same sequence?
Answer: Its binding signal is 1.6 fold enrichment (6-mer frequency, TF over GST control).

Question: What about the binding signal (ELK3) of the same sequence?
Answer: Its binding signal is 1.44 fold enrichment (6-mer frequency, TF over GST control).
